# Laboratory results from the supplement of paper PMC3334620.
# Whole data set: some 33,000 sequences, median “E-score (-0.5 to 0.5)” near -0.056, cut for the highest 2% near 0.38. Shown is part of a subset that was picked to be rich in the highest values.
# Molecular target: Stb4 (UniProt P50104)
# Assay: PBM E-score (8-mer binding enrichment) (E-score (-0.5 to 0.5)); higher = stronger / more preferred TF binding
# Conditions: protein concentration: 200 nM; construct: GST-DNA-binding domain
# Method in brief: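 Bound GST-tagged yeast transcription factors, applied at about 100-200 nM to double-stranded universal all-10-mer Agilent arrays, were detected with fluorescent anti-GST. Scans were normalised with masliner. A modified Wilcoxon-Mann-Whitney statistic, the E-score, was assigned to each ungapped eight-base word pooled with its reverse complement by the Universal PBM Analysis Suite.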
# UniProt P50104, sequence (P50104 whole entry): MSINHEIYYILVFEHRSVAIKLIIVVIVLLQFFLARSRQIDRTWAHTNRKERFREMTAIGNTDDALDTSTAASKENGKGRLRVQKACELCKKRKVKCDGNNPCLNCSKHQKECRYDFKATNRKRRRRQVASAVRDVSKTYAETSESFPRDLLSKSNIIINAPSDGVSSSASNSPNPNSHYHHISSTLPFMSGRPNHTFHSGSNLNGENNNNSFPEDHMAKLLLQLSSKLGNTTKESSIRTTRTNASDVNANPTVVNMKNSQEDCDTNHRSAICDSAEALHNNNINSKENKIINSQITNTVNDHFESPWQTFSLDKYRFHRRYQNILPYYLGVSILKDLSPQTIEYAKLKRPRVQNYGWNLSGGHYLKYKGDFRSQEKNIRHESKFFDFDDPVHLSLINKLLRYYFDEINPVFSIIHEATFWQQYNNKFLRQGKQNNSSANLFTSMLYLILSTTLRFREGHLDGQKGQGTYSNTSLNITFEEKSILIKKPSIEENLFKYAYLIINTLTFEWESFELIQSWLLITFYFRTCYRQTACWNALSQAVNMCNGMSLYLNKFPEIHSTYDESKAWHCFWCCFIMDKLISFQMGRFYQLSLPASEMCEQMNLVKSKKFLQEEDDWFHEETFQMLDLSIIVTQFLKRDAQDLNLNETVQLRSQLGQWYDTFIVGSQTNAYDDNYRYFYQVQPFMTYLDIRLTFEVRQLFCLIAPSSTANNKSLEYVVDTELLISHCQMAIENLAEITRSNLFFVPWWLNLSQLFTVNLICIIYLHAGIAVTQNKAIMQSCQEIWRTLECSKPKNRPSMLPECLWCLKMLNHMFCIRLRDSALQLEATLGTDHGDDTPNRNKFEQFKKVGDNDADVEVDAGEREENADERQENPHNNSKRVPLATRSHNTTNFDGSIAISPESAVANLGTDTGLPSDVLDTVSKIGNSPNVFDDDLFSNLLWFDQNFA
row,Sequence,PBM E-score
1,AGGAGTCG,-0.142
2,CGGAACCA,0.41
3,AGCTTCCC,-0.00142
4,ACCTCGAA,-0.105
5,GACGGAAC,0.317
6,CCGAAATA,0.401
7,AACGGATG,0.304
8,GGGAAATA,0.157
9,ACCCGACG,0.425
10,CCGAACTC,0.374
11,ACCACTAA,-0.0511
12,GCCACGCC,-0.282
13,ATCGGGTC,0.325
14,AGTTACTA,-0.103
15,AGAAGTGC,-0.122
16,AGGCGGAA,0.278
17,CCCAGACG,-0.17
18,ACCCGCGT,0.188
19,ACCGAACC,0.336
20,AACGACGT,-0.166
21,CATCCGCA,0.314
22,GGAACCGA,0.343
23,GCGACGGA,0.245
24,CAGCATCC,0.121
25,AGGATATC,0.0132

row,Sequence,PBM E-score
1,CAAGCCGA,0.297
2,TAACCCGA,0.385
3,ACGAACGG,0.0948
4,ACGAGGTA,-0.0352
5,ATAGCGGG,0.0172
6,AGTTCGGA,0.442
7,CATCCGAC,0.455
8,GGTTCCAA,0.196
9,GAGCCGAA,0.423
10,GGGATAAC,0.0907
11,GAAGCCCA,-0.1
12,GACTAGCA,-0.114
13,ATATTCGA,0.0718
14,GTCGAGAA,-0.277
15,ACGTTCCG,0.398
16,ATCGGATC,0.43
17,GCTCCCGA,0.41
18,AACAGGAA,-0.219
19,CCGGGTAG,0.355
20,CCCGGAAG,0.417
21,AACGAGAT,0.0091
22,GATTCGGA,0.43
23,CGGATAAG,0.41
24,ATCTCTAA,0.0304
25,ACCGAGAG,0.342

row,Sequence,PBM E-score
1,GACGGGTA,0.267
2,AAATCATG,-0.27
3,ATATCCAA,0.0444
4,CTCGGAAA,0.479
5,CTACCCAA,-0.209
6,CCAGTGCA,-0.303
7,AAATCGGA,0.399
8,CTGGAAAA,-0.00258
9,AATGTCTG,0.0612
10,TATGCCGA,0.411
11,CACCCTCG,0.0812
12,ATATAGCC,0.183
13,GCAGCCGC,0.154
14,CAGTGTGG,-0.271
15,GGGCCGCA,0.134
16,ATAACCGA,0.388
17,CTGGACGC,-0.278
18,GCAAGTGA,-0.0836
19,AGGACTGA,-0.0328
20,GGGCCACA,-0.0749
21,AACTTCCA,0.132
22,CGTTCGGC,0.368
23,ACGACGTC,-0.148
24,CCGAACTA,0.395
25,ATTTCCAA,0.0026

row,Sequence,PBM E-score
1,CCCGAGCC,0.438
2,ACCCGGAT,0.374
3,GCTAAGCA,-0.217
4,TCGGGTAA,0.464
5,ATCCTCGG,0.417
6,GTGTGCAA,-0.127
7,GGCACACC,0.0691
8,CTCGACAC,-0.144
9,TATCCGGA,0.46
10,CGAGTTGC,0.0987
11,CATCCGAG,0.481
12,GCGGATAC,0.367
13,AGGATGGA,0.0445
14,TCCTAGGA,-0.093
15,AGATAAAC,0.00284
16,AGTATCAT,0.0471
17,ACATCGGA,0.346
18,GATCACCA,-0.056
19,CCGCCGAG,0.394
20,ACTGAAAT,-0.18
21,TGCGAGAA,-0.132
22,CAGTCGGA,0.316
23,CATTTGTA,-0.106
24,GCGTTCCA,-0.104
25,GGTTCGAA,-0.0143

row,Sequence,PBM E-score
1,GAACAGGA,-0.0169
2,ACGTCGGC,0.307
3,TACCCGAA,0.476
4,ATTCCGAG,0.472
5,CGAGTGAC,-0.0128
6,CCCTTCGA,-0.0805
7,GGAGGAAC,-0.0445
8,ATTCCGTA,0.265
9,GACAAGTA,-0.0988
10,CCGGCACA,0.307
11,GTTTGCAA,-0.113
12,CCGAAAGG,0.363
13,GCAGCCGA,0.396
14,CCTCTCCA,-0.309
15,CCGACCTA,0.296
16,ACCCGTTA,0.269
17,AAACCATA,-0.0199
18,ACCTCGTA,0.0536
19,TCAGCCCA,-0.11
20,AAAGGGTC,-0.0434
21,AAGTTCGA,0.0503
22,AATGAGAA,-0.0737
23,AGGTTCAT,-0.128
24,CATTCCGG,0.358
25,CGCATCCC,-0.0101

row,Sequence,PBM E-score
1,GCCGCCGA,0.331
2,CGTCGGAA,0.452
3,CCGGCACG,0.293
4,GACCCGCC,0.0652
5,TATCGGGA,0.361
6,CGGATACA,0.433
7,AGTCAGCC,-0.161
8,ACCATACC,0.044
9,CATCTCGA,-0.252
10,AATGATTG,-0.164
11,AGTTTCCC,0.132
12,CCCCCCTA,-0.178
13,CCGGATCA,0.383
14,GCACCCGC,0.285
15,GCGGTTAA,0.17
16,CGATCGGA,0.322
17,CTTCGGTC,0.234
18,GCTTCGTA,-0.25
19,CCATAGCC,0.0889
20,ACTGGGCT,-0.0497
21,ACCTCGCC,-0.0213
22,AGGTTTAC,-0.0584
23,GTTACCGA,0.366
24,CCGCTCTA,0.0787
25,ACAGATCG,-0.0736

row,Sequence,PBM E-score
1,GACTCGGA,0.451
2,AAGTGCAG,-0.212
3,CGAGAGTC,0.0872
4,ACGGGTCA,0.0265
5,TAGTGAAA,-0.178
6,GGGATCAC,-0.0541
7,CAATCCGA,0.403
8,AGTCGCAT,-0.137
9,CATTCCGA,0.449
10,ACTCCGGA,0.411
11,ATTTTCCG,0.424
12,CGTAAACA,0.055
13,CGCTCGGA,0.463
14,ATCAAATG,0.129
15,ACTTCCGG,0.411
16,GAGAAATC,0.0628
17,GCGCGGAA,0.338
18,ATTAGAGG,6e-05
19,AACGAATG,-0.142
20,ATAACCGG,0.281
21,CGTCGGTA,0.294
22,GGTCCCTA,-0.115
23,CGGAAAAA,0.446
24,GATCCGGC,0.396
25,CCCGAATC,0.397

row,Sequence,PBM E-score
1,CAGCTCCA,-0.265
2,CACTCGTA,-0.292
3,GATCCGAA,0.482
4,AACTTAGT,0.0161
5,CAGTTCGC,-0.194
6,GAAACAGA,-0.0644
7,AAGGTACG,-0.0106
8,CGGAAGTC,0.414
9,CTCGGGCA,0.325
10,AAATCCGT,0.186
11,TAATCCGA,0.39
12,AGAATTGA,-0.194
13,CCGAACAG,0.4
14,GGAGCCCA,-0.203
15,GTCAGAAA,-0.203
16,GCGAACAA,-0.0836
17,TACCCGTA,0.31
18,CAGTTCGG,0.409
19,CACCGGAG,0.125
20,CTCGAATC,-0.207
21,ATATGGCG,0.0558
22,CTCTCGAA,-0.356
23,CATCCAGG,-0.178
24,CTGAACAA,-0.0548
25,CCCCCGAA,0.297

row,Sequence,PBM E-score
1,CCCTCGGC,0.399
2,ATTATCCA,-0.0958
3,AATGTTTG,-0.0254
4,AGGTACCG,0.254
5,AGGAACCG,0.263
6,ATCCTCGC,-0.0124
7,CCCGGAGG,0.206
8,AGTCGTAT,-0.147
9,ATCCGGGG,0.398
10,CGCCCGGA,0.328
11,GTAGTCAC,-0.16
12,GCGAGTAC,-0.0817
13,GCCGGAGA,0.192
14,ACCGAACA,0.313
15,AGCTGATA,-0.047
16,ACGCCGAA,0.317
17,ACTGCCGA,0.407
18,AGCATCCT,0.0794
19,TGGGTAAA,-0.0511
20,CACGAAAG,-0.148
21,GGTCCGGA,0.34
22,CTTTTCAC,-0.191
23,ATGACGGA,0.217
24,AGATCTAG,-0.255
25,AAAGAAAC,0.0504

row,Sequence,PBM E-score
1,TCAACCGA,0.291
2,CCCGAACC,0.414
3,TATCCCAA,0.0571
4,AGTTTGAG,-0.092
5,AGGAAACA,-0.0661
6,CGGAAAGC,0.386
7,AGCATCCA,-0.115
8,GCCCGAAA,0.276
9,ACTCTAGG,-0.212
10,CCGCTACA,0.109
11,TGGGATAA,-0.182
12,CCTCCGAA,0.352
13,CGGAAGAA,0.406
14,GTCTCGAA,-0.255
15,ACGAGATC,-0.0355
16,CGTAGGGC,-0.195
17,TGCCGGCA,0.296
18,AATCCGAC,0.346
19,ATCTCGAG,-0.0973
20,AGGCTAGC,-0.217
21,CTCGGTTA,0.44
22,TCAGGGCA,-0.18
23,CGCCGAGA,0.361
24,CTCGTAGA,-0.246
25,CGCACCAC,-0.0216

row,Sequence,PBM E-score
1,GCGGATAA,0.403
2,GAATCCGC,0.206
3,ACCGAAGC,0.287
4,CGGGAAGC,0.299
5,AGTCTCGG,0.39
6,GTGCCAGA,-0.31
7,GAGTCCCC,-0.0682
8,AGGTCCGA,0.304
9,GTCGGAAA,0.453
10,ACGCTCCA,-0.0409
11,ACTCGAGG,-0.152
12,ACGAGCAA,-0.0941
13,TAGCCTCA,-0.198
14,GAAGTGTA,-0.107
15,AATACCCA,-0.00809
16,ATATTCCA,0.0331
17,CTGAACTC,-0.175
18,ATGTTCGG,0.392
19,TAGATGCA,-0.222
20,TACTCGAA,-0.25
21,CCGGGTAC,0.375
22,GATCGGCC,0.218
23,CACTGGTA,-0.276
24,GGCAGGCA,0.0342
25,CCAGACTC,-0.0717

row,Sequence,PBM E-score
1,AATCCGAT,0.368
2,ATGCCCAG,0.0828
3,CGTCGGAC,0.269
4,AAGGACTC,0.127
5,GCGCGACC,-0.0286
6,ACGAAAAC,0.154
7,CTTGCAGC,-0.153
8,ACCGAGCC,0.356
9,AACCGTCT,0.00908
10,CCCGAAAG,0.393
11,TCCCGACA,0.355
12,AAGCTCGA,0.0225
13,ATATTCGC,-0.034
14,GCTTCGGA,0.439
15,ACCCTCGC,-0.131
16,AGATCGGC,0.189
17,CGGGTAAC,0.393
18,TGCCAAAA,-0.0796
19,CGGACCCG,0.346
20,GACTCGGC,0.327
21,ACGAGCTC,0.0375
22,CTTACCGA,0.393
23,GTATCGGA,0.39
24,ACTCCGGC,0.281
25,AGGATAAC,-0.159

row,Sequence,PBM E-score
1,AATTCAAC,0.015
2,ACTGTACG,-0.153
3,CAGCCGGG,0.237
4,TACGAACA,-0.191
5,ACCAAGAA,-0.0301
6,ATGTGAGA,-0.03
7,ATCATCCG,0.414
8,GCTCGGCC,0.289
9,CAGAACGC,-0.126
10,CACGAGGA,-0.11
11,ACTACTTG,-0.195
12,TGCTAAAA,-0.205
13,CAGGATCG,0.0947
14,ACCGACCA,0.141
15,AACTCGTG,0.0628
16,AATCGGCA,0.32
17,AATCCGTG,0.172
18,ATCCGGGA,0.368
19,CTAGCCAA,-0.0164
20,ATTTCCGG,0.426
21,CCATTCCG,0.35
22,TATCCGCA,0.408
23,ATGATCCC,0.157
24,AGAGCTCT,-0.0781
25,AGGATGTC,-0.0723

row,Sequence,PBM E-score
1,CTCGGACC,0.412
2,CGTTCCAA,-0.0817
3,GGGAAGTA,0.184
4,AGTGATTG,-0.0135
5,CTTTCCGC,0.324
6,GGGAAGGA,0.0823
7,AGTTCCCA,-0.0388
8,ACTGAATG,0.0782
9,CCCTCTAA,-0.182
10,CCGGTCCA,0.0504
11,ATTCGGGC,0.301
12,GTCTCCGA,0.352
13,ACCTAAAG,-0.0577
14,GCCGAGGC,0.436
15,CCGGAAAC,0.394
16,ACACAACC,-0.0108
17,ACGGATCA,0.325
18,TGGATGAA,-0.185
19,GTATTATA,0.0782
